# ChEMBL document CHEMBL4513216, “Probing the Open Global Health Chemical Diversity Library for Multistage-Active Starting Points for Next-Generation Antimalarials” (ACS Infect Dis, 2020)
# Hit rate of the full screen: of about 69,000 compounds, about 8,600 (12%) showed an effect of 50% or more. Only a selection was taken, and strong results are over-represented in it overall.
# Tested on: Plasmodium berghei
# Assay: Screen against P. berghei liver stage (PbLuc), transformed with Luciferase, at 10uM
# Format: functional, HepG2
# Details: tested at 10 uM
row,Structure (SMILES),INHIBITION [%]
1,CC1=NOC2(CCN(Cc3c[nH]c4ccccc34)CC2)C1,43.3
2,Cc1nn(CN(CC(C)C)C2CC2)c(=O)c2noc(C)c12,-199
3,OC1(CN2CCCCC2)CCN(c2cc(C(F)(F)F)ccn2)C1 (centres undefined),33.9
4,CNC(=O)c1cc2c(nc1NCC1CC1)CCN(CC1CC1)CC2,8.67
5,O=C(COc1ccccc1)N1C[C@@H]2COC[C@]2(COc2cccnc2)C1,50.3
6,Cc1cc(C(=O)N2CCCC3(C=Cc4ccccc4O3)CC2)cc(=O)[nH]1 (centres undefined),-155
7,Cc1ccsc1-c1cccc(-c2ccn(CC3CCNC3)n2)c1 (centres undefined),72.6
8,O=C1CCC2(CCC(NCc3ccoc3)CC2)N1 (centres undefined),2.58
9,CN(C)c1cc(C2CCN(C(=O)c3cnn(C)c3)CC2)ccn1,26.4
10,Cc1cccc2c1ccn2CC(=O)O,35
11,CCc1cc(N2CCC(NCc3ccc(C)o3)CC2)ncn1,-24.9
12,Fc1cnc(N2CCC3(CCCN(c4nncs4)C3)C2)nc1 (centres undefined),4.68
13,O=C(CN1CC(n2cccn2)C1)NCCCN1CCCC1=O,28.8
14,Cc1ncsc1C(=O)NC1CCN(CCCC#N)CC1,33.7
15,CC(C)(C)c1nc(NS(=O)(=O)c2cccc(F)c2)no1,82.2
16,O=C(c1cccs1)N1CCC2(CC1)CN(c1cncnc1)C(=O)CO2,48.6
17,Cc1noc(C)c1CN(C)Cc1csc(-c2ccc(C(C)C)cc2)n1,91.1
18,CCC(=O)NC1CCCN(Cc2ccc(-n3ccnc3)cc2)C1 (centres undefined),41.5
19,Cc1ccc(OCc2occc2C(=O)N2CC[C@H](CO)[C@@H](O)C2)cc1,26.6
20,CN(C)c1ccc(NC(=O)NCc2ccc(Cl)s2)cn1,-21
21,Cc1cc(C(=O)N2CCN(c3nc4c(C(C)C)cccc4s3)CC2)on1,92.1
22,CCc1noc(CN2CCCC2c2noc(C3CC3)n2)n1 (centres undefined),27.4
23,c1cc(CN2CCc3ncnc(C4CCOC4)c3CC2)ccn1 (centres undefined),29.8

row,Structure (SMILES),INHIBITION [%]
1,O=C(C1CC1)N1CCC2(CCN(Cc3cccc(F)c3)CC2)CC1,-13.4
2,O=C(c1cccnc1)N1CCc2c(COCC3CC3)cncc2C1,-5.05
3,Cc1nc(CN2CCCC(CCc3cccc(C(F)(F)F)c3)C2)co1 (centres undefined),62.4
4,Cn1ccnc1SC1CCc2ccccc2NC1=O (centres undefined),4.07
5,CCNc1ncnc2c1CN(C1CCCNCC1)C(=O)CN2C (centres undefined),40
6,O=C(N1CCCC1)N1C[C@@H](OCc2cccnc2)[C@H]2OCCC[C@H]21,-55.7
7,COCC1CN(Cc2ccsc2)Cc2nn(C)cc21 (centres undefined),22.2
8,CC(=O)N1CCN(C(=O)NCc2ccccc2Cn2cncn2)CC1,-56.4
9,CN(C)c1ccc(CCCNC(=O)NCC(O)c2cccs2)cc1 (centres undefined),60.4
10,CC(C)S(=O)(=O)NC(=O)CC(c1ccccc1)C(F)(F)F (centres undefined),31.3
11,COCC(O)CN(C)C(=O)NCc1ccc(-c2ccn[nH]2)cc1 (centres undefined),51.7
12,COc1ccc(CNCC2(COc3cccnc3)C[C@@H](O)[C@@H](O)C2)cc1 (some centres undefined),25.3
13,COc1cc(C(=O)N2CCC3(CC2)Nc2ccccc2NC3=O)ccn1,52.1
14,c1cc(-c2c[nH]c([C@@H]3COCCN3Cc3ncc[nH]3)n2)ccn1,54.7
15,CCS(=O)(=O)Cc1nnnn1-c1ccccc1,61.1
16,COc1cccnc1NC(=O)COc1ccc(F)cc1F,33.5
17,O=C(NCC(Cc1cccc(F)c1)N1CCCC1=O)C1CCCC1 (centres undefined),0.923
18,Cc1ccccc1[C@@H]1CN(Cc2ccc(C(F)(F)F)nc2)C[C@H]1C(=O)O,59.7
19,Cc1cccc(CN2CC[C@H]3OCC[C@@]3(C(=O)N3CCOCC3)C2)n1,12.6
20,CC(=O)N1CCC(c2nc3ccc(C)cn3n2)CC1,1.7
21,CN(CCc1ccccn1)C1CCCN(Cc2noc(C3CC3)n2)C1 (centres undefined),24.1
22,Cc1nnc([C@@]23CCO[C@@H]2CCN(S(=O)(=O)c2ccccc2)C3)o1,61.1
23,CC1CN(Cc2nccn2C)CCN1c1ccc2nncn2n1 (centres undefined),57.4

row,Structure (SMILES),INHIBITION [%]
1,COC1COC2(CCN(Cc3ccccc3C)CC2)C1 (centres undefined),37.1
2,COCCN(C)C[C@@H]1CN(C(=O)c2ccc(C)c(Cl)c2)C[C@@H]1CO,13.1
3,Cc1nc(C)c(-c2ccn(CC(=O)Nc3cnn(C)n3)n2)s1,82.4
4,O=C1CC2(CCN(CC3CC3)CC2)CN1Cc1cc(F)cc(F)c1,69.3
5,Cc1ncc2c(n1)CCCC2NC(=O)c1ccccc1C(=O)O (centres undefined),11.6
6,Cc1ccc(NC(=O)Cn2ncc(SCC(N)=O)c(Cl)c2=O)c(F)c1,64.5
7,O=C(CN1CCC[C@H]1C(=O)O)NCCOc1cccc(Cl)c1,16.1
8,O=C(CCn1c(C(F)(F)F)cc2cccnc21)N1CCC(O)CC1,29.2
9,Fc1ccc(-c2nnc(CN3CCCC(Cn4cncn4)C3)o2)cc1 (centres undefined),-105
10,NCc1ccc(OC(F)F)cc1OC(F)F,74
11,O=C1COC2(COCCN(Cc3cccnc3)C2)CN1c1ccoc1 (centres undefined),12.2
12,CCNc1cc2c(nn1)CCN(C(=O)C1CCc3ccccc31)C2 (centres undefined),11.2
13,O=C(NCCCO)c1nc(-c2ccc3cc[nH]c3c2)no1,-108
14,N#Cc1c(F)cccc1N1CCCC(C(=O)Nc2nccs2)C1 (centres undefined),-1.85
15,COCCC(=O)N1CCN(CC(C)C)c2nc(C)ccc2C1,7.24
16,CNC(=O)COc1c(F)cc(Br)cc1C(C)=O,9.04
17,CCOc1ccccc1C(=O)Nn1c(C)cc(C)cc1=O,44.1
18,c1cc2c(cc1OC[C@@H]1CCCN3CCCC[C@H]13)OCCO2,28.4
19,COc1ccc(CC(=O)N2CCCCC2Cn2cc(C)cn2)cc1F (centres undefined),-2.19
20,CC(C)NC(=O)N1Cc2nccn2CC(COc2cccnc2)C1 (centres undefined),22.4
21,Cn1nc(CN2CCOCC2)c2c1CN(Cc1ccsc1)C2,8.03
22,CS(=O)(=O)CCN1CCC(Nc2c(Cl)cccc2C#N)CC1,52.6
23,CC(C)c1ccc(C2CC(=O)Nc3c2cnn3C)cc1 (centres undefined),14.7

row,Structure (SMILES),INHIBITION [%]
1,CCn1cc2c(n1)C(COC)CN(c1ccc(C)nn1)C2 (centres undefined),36.2
2,Cc1nn(C)c2nc(N(C)CCN(C)C)sc12,39.1
3,COCCNC(=O)c1ccc(NCc2csc(C)n2)cc1Cl,16
4,O=C(NCc1cc[nH]n1)N1CCN(c2ccccc2Cl)CC1,39.2
5,Cc1cnn(CC2CN(Cc3cccc(OC(C)C)c3)CCO2)c1 (centres undefined),70.3
6,Cc1ccnc(C2(C)CCCN2S(=O)(=O)c2c(C)noc2C)n1 (centres undefined),0.705
7,CCOc1ccc(CC(=O)N2CCN(c3nccn3CC)CC2)cc1,49.1
8,c1ccc(CN2CCCn3nnc(COc4ccccn4)c3C2)nc1,24.9
9,Cc1nc(C2CCNCC2)cc(N(C)Cc2cc3cc(F)ccc3[nH]2)n1,33.5
10,Cc1cc(C)c(CNC(=O)NCCC2CCCO2)c(=O)[nH]1 (centres undefined),1.82
11,OC1(CNCCc2nc3c(s2)CCCC3)CCNC1 (centres undefined),-41.6
12,Cc1cc(C(=O)NCc2ccnc(OCC(F)(F)F)c2)on1,-20.893
13,c1cnc(NC2COC3(CCN(Cc4cc[nH]n4)CC3)C2)nc1 (centres undefined),26.3
14,FC(F)C(F)(F)COCc1ncnn1-c1ccc2c(c1)OCO2,-98.6
15,Fc1ccc(C(CNc2ccncn2)N2CCCCC2)cc1 (centres undefined),5.03
16,Cc1cc(C[S+]([O-])CC(=O)NCc2cccc(Cl)c2)no1 (centres undefined),49.8
17,O=C(c1ccccn1)N1CC[C@H]2[C@H]1CCN2S(=O)(=O)C1CC1,-60.2
18,Cc1nc(CN2CCC3(CCCN(Cc4ccoc4)C3)C2=O)cs1 (centres undefined),-5.31
19,Cc1nc(C2CCCN2CC(=O)NCCc2ccc(Cl)cc2)no1 (centres undefined),44.1
20,COc1cc(C2CC(=O)Oc3cc(C)[nH]c(=O)c32)ccc1OCC(=O)O (centres undefined),13.1
21,NC(=O)C1CCN(Cc2cc3c(cc2Br)OCCO3)C1 (centres undefined),71.3
22,CC(=O)N1CCCN(C(=O)NCc2ccc(Cl)s2)CC1,25.6
23,CCN(CC)C(=O)C1CCC2(CCNCC2)O1 (centres undefined),57.9

row,Structure (SMILES),INHIBITION [%]
1,Cc1ccc(NC2CCN(C(=O)c3ccc4c(c3)CCC4)CC2)nn1,18.2
2,CCc1nnc(SC2CCCN(c3cnn(C)c3)C2=O)n1C (centres undefined),-30.1
3,COCc1cc(CN(C)C(=O)c2c[nH]nc2-c2cccc(F)c2)n[nH]1,-11.2
4,Cc1cccnc1NCCNC(=O)c1cnc(-c2cccs2)nc1O,14.9
5,CN(CCCc1n[nH]c(N)c1C#N)C(=O)NC1CC1,23.6
6,NC(=O)COc1ccc(C2NC(=O)CN2Cc2ccc(Br)cc2)cc1 (centres undefined),15.9
7,COc1ccc(CN2CC[C@H](NC(C)=O)[C@@H](O)CC2)c(F)c1,38.2
8,CN(CCO)CC1COCCN1C(=O)C1(c2cccs2)CCCC1 (centres undefined),14.9
9,O=C(c1cc(Br)c[nH]1)N1CCN(Cc2ccco2)CC1,55.4
10,CCOc1ncccc1CNC(=O)Nc1ccc(OC)c(OC)c1,-49.5
11,CCc1c(C)n(C)c2nc3ccccc3n2c1=O,-13.8
12,Fc1cnccc1CN1CCCC2(CCN(c3ncccn3)CC2)C1,30.3
13,CCCN1CCN(C(=O)c2cccc(C)n2)[C@H]2CS(=O)(=O)C[C@H]21,21.2
14,CSC(C)Cc1c(-c2ccccc2)ncn1CCCNc1cccnc1 (centres undefined),82.5
15,CCN(CC)c1ccc(NC(=O)NCC2CCOC2)cn1 (centres undefined),-45.3
16,CO[C@H]1C[C@@H](O)C12CCN(CCCOc1ccc(C(N)=O)cc1)CC2,33.7
17,O=C(NCCn1cccc1)C(c1ccccc1)N1CCCC1 (centres undefined),15.4
18,CN(C[C@@H]1CCC[C@@H]2CN(Cc3cccnc3)C[C@@H]21)C1CC1,-5.63
19,CCOc1ccccc1C(C(=O)O)N(C)Cc1cc(C)[nH]n1 (centres undefined),27.6
20,CNC(=O)C1CN(C)CCN(CCCOc2ccccc2F)C1 (centres undefined),8.72
21,CC(=O)N(Cc1ncc(C)o1)C1CCN(Cc2nccn2C)C1 (centres undefined),11.45
22,Cc1cnc(N2CCN(C(C)C(N)=O)CC2)nc1 (centres undefined),19
